Experiment in all cases: NCI-60 one-dose screen, 48 h (100 = growth as untreated, 0 = no growth, -100 = all killed)
Holding throughout (conditions): 10 µM unless noted

Assay [1] has as its system NCI-H23 lung.
The test system of assay [2] is NCI-H226 lung.
Assay [3] concerns NCI-H322M lung.
Assay [4] has as its system HOP-62 NSCLC.
The test system of assay [5] is NCI-H460 lung.
Assay [6] relates to HOP-92 NSCLC.
Assay [7] has as its system NCI-H522 lung.
In assay [8] the test system is A549/ATCC NSCLC.
In assay [9] the test system is 786-0 renal.
Assay [10] relates to COLO 205 colon.

The text below walks through data of PubChem BioAssay (NCI).

The panel holds about 83,000 compounds, 20% with a hit somewhere; the sample as a whole holds those more often.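 Activity criterion: percent growth below 10, measured after cells in 96-well plates were exposed to a single compound concentration for 48 hours.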 Values without a mark were called inactive. Activity calls are given as the source filed them.

Consider `C=CCn1c(SCC(=O)Nc2ccc(C(=O)/C=C/c3cc(OC)c(OC)c(OC)c3)cc2)nnc1-c1ccc(Cl)cc1`, for which the growth was 23% in [1]; -4.38% (active) in assay [2]; 56.1% in assay [3]; 25% in assay [4]; 22.9% in [5]; 75% in assay [6]. Further, the growth in [7] is -13.1% (active); in assay [8], 28.9%; in assay [9] it was 15.5%; in assay [10], 31.9%.
Take `COc1cc2nc3c(=O)n(-c4ccc(C#N)cc4)cnn3c(=O)c2cc1OC`: the growth was 98.3% in assay [1]; 95.1% in [2]; 93.3% in [3]; 102% in [4]; 104% in assay [5]; 103% in [6]. For the same compound, the growth in assay [7] is 82.1%; in assay [8] it was 106%; in assay [9], 103%; in assay [10], 94.3%.
As for `CC1(C)CC[C@]2(c3nnc(-c4ccncc4)o3)CC[C@]3(C)C(=CC[C@@H]4[C@@]5(C)CCC(=O)C(C)(C)[C@@H]5CC[C@]43C)[C@@H]2C1`, the growth in [1] is 85.6%; in assay [2], 64.9%; in [3], 91.3%; in assay [4] it was 87.6%; in assay [5], 77.9%; in [6], 92.2%. In addition, the growth in [7] is 71.2%; in assay [8], 73.7%; in assay [9], 85%; in assay [10], 85%.
Turning to `O=C(N/N=C/C[C@@H]1[C@@H](/C=C/[C@@H](O)COc2cccc(Cl)c2)[C@H](O)C[C@@H]1O)c1ccncc1`, the growth in assay [1] was 98.2%; in assay [2], 89.3%; in [3], 101%; in assay [4] it was 79.4%; in assay [5], 102%; in assay [6], 93.7%. Further, the growth is 69.9% in assay [7], 89% in [8], 105% in assay [9] and 113% in assay [10].
For the compound `O=C1C(=O)c2c(nc3ccc(Br)cn23)-c2ccccc21`, the growth was -38.7% (active) in [1]; -92.6% (active) in assay [2]; -96.6% (active) in [3]; -96.5% (active) in [4]; -63.2% (active) in [5]; -75.3% (active) in [6]. Further, the growth in [7] is -72.6% (active); in [8] it was -63.5% (active); in assay [9], -96.9% (active); in assay [10] it was -82.4% (active).
In the case of `OCCNc1nc(NCCO)nc(Nc2ccc(C3=NN(c4cc(Cl)cc(Cl)c4)C(c4ccc(C(F)(F)F)cc4)C3)cc2)n1` (stereo not given), the growth in [1] is 56.6%; in assay [2] it was 80.2%; in [3], 49.1%; in assay [4] it was 32.5%; in assay [5], 14.8%; in [6], 65.8%. Besides, the growth in assay [7] is 61.2%; in [8], 32.9%; in assay [9], 2.27% (active); in assay [10], 25.3%.
Regarding `C=C1C(=O)O[C@H]2[C@H]1CC/C(COC(=O)c1c[nH]c3ccccc13)=C\CC[C@@]1(C)O[C@@H]21`, the growth in assay [1] is -52.9% (active); in assay [2] it was -78.3% (active); in assay [3], 16%; in [4] it was -43.3% (active); in assay [5], 2.46% (active); in assay [6], -59.7% (active). The growth in assay [7] was -66.7% (active); in assay [8] it was -7.16% (active); in [9], -92% (active); in [10], -53.5% (active).
Regarding `O=C1Nc2ccc(Br)cc2/C1=N\N=C/c1cn(Cc2ccccc2)c2ccccc12`, the growth is 94.4% in assay [1]; 80.5% in assay [2]; 84% in assay [3]; 97.2% in assay [4]; 51.9% in [5]; 106% in assay [6]. Besides, the growth in assay [7] is 83.9%; in [8], 91%; in [9] it was 103%; in assay [10] it was 114%.
As to `COc1ccc(/C=C/C(=O)c2ccc(NC(=O)CSc3nnc(-c4ccc(OC)c(OC)c4)n3-c3ccccc3)cc2)cc1`, the growth was 21.3% in [1]; 80.7% in assay [2]; 99.1% in assay [3]; 48.5% in [4]; 91.3% in assay [5]; 52.7% in assay [6]. Besides, the growth was -60.9% (active) in [7], 80% in [8], -67% (active) in assay [9] and 26.7% in assay [10].
As for `CCCCn1c(=O)c(/C=C/C(=O)/C=C/c2cc3ccccc3n(CCCC)c2=O)cc2ccccc21`, the growth is -7.39% (active) in assay [1]; -22.8% (active) in assay [2]; 49.6% in assay [3]; 49% in assay [4]; 5.91% (active) in [5]; 64.4% in assay [6]. Besides, the growth in assay [7] was 5.74% (active); in assay [8], -0.936% (active); in assay [9], -63% (active); in [10], -22% (active).
For `CC[C@]12C=CCN3CC[C@@]4(c5cc(NC(=O)CCC(=O)O[C@H]6CC[C@H]7[C@@H]8CC[C@H]9CC(=O)CC[C@]9(C)[C@H]8CC[C@]67C)c(OC)cc5N(C)[C@H]4[C@@](O)(C(=O)OC)[C@@H]1OC(C)=O)[C@@H]32`, the growth in assay [1] is 89.7%; in [2], 70.9%; in assay [3], 99%; in [4], 95.6%; in [5], 64.5%; in assay [6] it was 52.4%. In addition, the growth in [7] was 63.6%; in assay [8], 56.7%; in assay [9] it was 74.7%; in assay [10], 69.1%.
